Experimental data taken from PubChem BioAssay (Tox21).
Inconclusive results are not listed. The source made the active and inactive calls. Unless noted, calls come from the whole dose curve; as a rule, active = well fitted curve in the direction sought with a large enough effect in the repeat runs; inconclusive = weak or mixed curves; inactive = flat fitted curve, though single readings scatter.

How the values were obtained:
[1] = qHTS assay to test for compound auto fluorescence at 535 nm (green) in HEK293 cells (AID 720680)
[2] = qHTS assay to test for compound auto fluorescence at 460 nm (blue) in HEK293 cell free culture (AID 720681)
Summary of the method: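 Compounds were added to cell-free DMEM with 10% FBS and fluorescence read directly. The blue channel used 405 nm excitation and 460 nm emission, with triamterene as the reference fluorophore.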

[3] = qHTS assay to test for compound auto fluorescence at 535 nm (green) in HEK293 cell free culture (AID 720682)
Summary of the method: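 Fluorescein serves as the green reference fluorophore; each compound's intrinsic emission at 535 nm (excitation 485 nm) is reported as an equivalent amount of that dye, measured in serum-containing DMEM without cells.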

[4] = qHTS assay to test for compound auto fluorescence at 590 nm (red) in HEK293 cell free culture (AID 720683)
Summary of the method: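 Cell-free wells of DMEM with 10% FBS received compound, and intrinsic fluorescence was read at excitation/emission 540/590 nm. Values expressed as equivalence to Rose Bengal sodium.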

[5] = qHTS assay to test for compound auto fluorescence at 590 nm (red) in HepG2 cell free culture (AID 720684)
Summary of the method: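 Compounds are added to culture medium (MEM, 10% FBS) lacking cells, then fluorescence is read at excitation 540 nm, emission 590 nm, with Rose Bengal sodium as the equivalency standard.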

[6] = qHTS assay to test for compound auto fluorescence at 460 nm (blue) in HepG2 cell free culture (AID 720685)
Summary of the method: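 Compound (23 nL) or DMSO pinned into cell-free MEM with 10% FBS; blue fluorescence read at 405/460 nm excitation/emission, expressed as auto-fluorescence equivalency to triamterene.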

[7] = qHTS assay to test for compound auto fluorescence at 535 nm (green) in HepG2 cell free culture (AID 720686)
[8] = qHTS assay to test for compound auto fluorescence at 460 nm (blue) in HepG2 cells (AID 720687)
Summary of the method: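 HepG2 cells in MEM with 10% FBS, attached overnight at 37 C, were exposed to compound or DMSO for 1 hr at 37 C, 5% CO2. Blue fluorescence was read at 405/460 nm, with triamterene as reference fluorophore.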

[9] = target: Glucocorticoid receptor (Homo sapiens) (UniProt P04150); assay: qHTS assay to identify small molecule agonists of the glucocorticoid receptor (GR) signaling pathway (AID 720691; active = well fitted activation curve with a large enough effect in the signal ratio in the repeat runs, not every such curve was filed as active; the % refers to the signal ratio)
Summary of the method: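 qHTS in GR-bla HeLa cells: 4 h settling at 37 C/5% CO2, 18 h compound incubation at 37 C, 2 h LiveBLAzer B/G FRET substrate at room temperature, fluorescence intensity measured.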

Measured: outcome

Sequence of Glucocorticoid receptor (Homo sapiens) (P04150 whole entry, looked up): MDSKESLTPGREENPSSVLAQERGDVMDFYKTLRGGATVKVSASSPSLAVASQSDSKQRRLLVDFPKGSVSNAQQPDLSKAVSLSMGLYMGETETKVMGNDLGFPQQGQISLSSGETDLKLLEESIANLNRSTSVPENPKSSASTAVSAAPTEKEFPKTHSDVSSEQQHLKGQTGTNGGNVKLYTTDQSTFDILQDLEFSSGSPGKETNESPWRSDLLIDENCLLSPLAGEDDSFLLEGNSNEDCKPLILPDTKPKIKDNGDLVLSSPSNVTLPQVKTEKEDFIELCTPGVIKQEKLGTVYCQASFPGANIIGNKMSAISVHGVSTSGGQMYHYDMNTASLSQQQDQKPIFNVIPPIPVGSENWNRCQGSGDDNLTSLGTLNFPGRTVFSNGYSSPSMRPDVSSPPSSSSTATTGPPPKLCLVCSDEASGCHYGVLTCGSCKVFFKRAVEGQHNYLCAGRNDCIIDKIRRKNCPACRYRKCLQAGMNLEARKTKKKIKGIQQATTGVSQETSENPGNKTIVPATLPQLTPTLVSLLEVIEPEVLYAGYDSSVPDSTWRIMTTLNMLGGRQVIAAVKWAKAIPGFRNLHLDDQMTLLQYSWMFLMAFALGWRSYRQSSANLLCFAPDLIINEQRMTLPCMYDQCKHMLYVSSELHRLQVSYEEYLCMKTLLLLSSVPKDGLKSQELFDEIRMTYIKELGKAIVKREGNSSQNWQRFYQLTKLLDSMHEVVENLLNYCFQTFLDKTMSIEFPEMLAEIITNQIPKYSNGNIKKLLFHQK

CC1(C)CCC(Cc2ccc(Cl)cc2)C1(O)Cn1cncn1 (stereo not drawn)
not listed: [9]
inactive: all other assays above

CCC(Br)(CC)C(=O)NC(N)=O
not listed: [9]
inactive: all other assays above

CC(C)O.CC(C)O.OCCN(CCO)CCO.OCCN(CCO)CCO.[Ti]
not listed: [9]
inactive: all other assays above

O=C1C(=O)c2cccc3cccc1c23
not listed: [9]
inactive: all other assays above

CCOP(=S)(Oc1ccc([N+](=O)[O-])cc1)c1ccccc1 (stereo not drawn)
not listed: [9]
inactive: all other assays above

IC(I)=C(I)I
not listed: [9]
inactive: all other assays above

Cn1cc[n+](C)c1 (tested in a mixture with another compound)
not listed: [9]
inactive: all other assays above

COCCOCCO
not listed: [9]
inactive: all other assays above

O=C(O)c1ccccc1C(=O)Nc1cccc2ccccc12
not listed: [9]
inactive: all other assays above

O=C(O)C(F)(F)C(F)(F)C(F)(F)C(F)(F)C(F)(F)C(F)(F)C(F)(F)C(F)(F)C(F)(F)C(F)(F)F
not listed: [9]
inactive: all other assays above

NS(=O)(=O)C(F)(F)C(F)(F)C(F)(F)C(F)(F)C(F)(F)C(F)(F)C(F)(F)C(F)(F)F
not listed: [9]
inactive: all other assays above

CCn1cc[n+](C)c1
not listed: [9]
inactive: all other assays above

CCN(C)N=O
not listed: [9]
inactive: all other assays above

CC(C)=CCOc1c2occc2cc2ccc(=O)oc12
not listed: [9]
inactive: all other assays above

O=C(NCc1cccnc1)Nc1ccc([N+](=O)[O-])cc1
not listed: [9]
inactive: all other assays above

CC(C)N(CCC(C(N)=O)(c1ccccc1)c1ccccn1)C(C)C (stereo not drawn)
not listed: [9]
inactive: all other assays above

CCOP(=S)(OCC)Oc1cc(Cl)c(Br)cc1Cl
not listed: [9]
inactive: all other assays above

CCCCCCC#N
not listed: [9]
inactive: all other assays above

O=C(O)C1(c2ccc3c(c2)OC[C@H](Cc2ccc(-c4ccccc4)cc2)[C@H]3O)CCCC1
not listed: [9]
inactive: all other assays above

Clc1cccc2ccccc12
not listed: [9]
inactive: all other assays above

C/C(=C\c1ccccc1)[N+](=O)[O-]
not listed: [9]
inactive: all other assays above

Cc1ccc(N)cc1C
not listed: [9]
inactive: all other assays above

CCOP(=O)(OCC)Oc1ccc([N+](=O)[O-])cc1
not listed: [9]
inactive: all other assays above

Cc1ccc2ccccc2c1
not listed: [9]
inactive: all other assays above

C#CCOC(C(=O)OCCN(C)C)(c1ccccc1)c1ccccc1
not listed: [9]
inactive: all other assays above

CCOC(=O)[C@]1(c2ccccc2)Oc2ccccc2[C@@H]1N
not listed: [9]
inactive: all other assays above

CC1C(=O)C[C@]2(C(C)C)C[C@H]12 (stereo partly drawn)
not listed: [9]
inactive: all other assays above

CO/C=C(/C(=O)OC)c1ccccc1COc1cccc(C(F)(F)F)n1
not listed: [9]
inactive: all other assays above

C=CC(=O)OCC(C)O (stereo not drawn)
not listed: [9]
inactive: all other assays above

CC[C@H]1C[C@H]2[C@@H]3CCC4=CC(=O)CC[C@@H]4[C@H]3CC[C@]2(C)[C@H]1O
not listed: [9]
inactive: all other assays above

C=CCN1CC[C@]23c4c5ccc(O)c4O[C@H]2C(=O)CC[C@@]3(O)[C@H]1C5
not listed: [9]
inactive: all other assays above

ClCc1ccccc1
not listed: [9]
inactive: all other assays above

CC(C)(C)C(O)C(Oc1ccc(Cl)cc1)n1cncn1 (stereo not drawn)
not listed: [9]
inactive: all other assays above

Clc1cccc(SC2CCNCC2)n1
not listed: [9]
inactive: all other assays above

COP(=S)(Oc1cc(Cl)c(Br)cc1Cl)c1ccccc1 (stereo not drawn)
inactive: all assays above

CCCN(CCCl)c1c([N+](=O)[O-])cc(C(F)(F)F)cc1[N+](=O)[O-]
inactive: all assays above

COP(=O)(OC)O/C(=C/Cl)c1cc(Cl)c(Cl)cc1Cl
not listed: [9]
inactive: all other assays above

COc1nn(CSP(=S)(OC)OC)c(=O)s1
inactive: all assays above

O=[N+]([O-])c1ccc(F)c([N+](=O)[O-])c1
not listed: [9]
inactive: all other assays above

C=CC(=O)OC
not listed: [9]
inactive: all other assays above

CCOP(=S)(OCC)SCn1nnc2ccccc2c1=O
inactive: all assays above

O=C1C(Cl)C(CCl)CN1c1cccc(C(F)(F)F)c1 (stereo not drawn)
inactive: all assays above

Clc1ccc(C2(Cn3cncn3)CC(Br)CO2)c(Cl)c1 (stereo not drawn)
inactive: all assays above

O=Cc1ccc(Cl)cc1Cl
inactive: all assays above

CCOC(=O)C(Cl)C(C)=O (stereo not drawn)
not listed: [9]
inactive: all other assays above

CCOP(=O)(OCC)SCCSCC
not listed: [9]
inactive: all other assays above

CCC(C)(NC(=O)c1cc(Cl)c(C)c(Cl)c1)C(=O)CCl (stereo not drawn)
not listed: [9]
inactive: all other assays above

CO/N=C(/C(=O)OC)c1ccccc1COc1ccccc1C
inactive: all assays above

CCCCN=C=O
not listed: [9]
inactive: all other assays above

CC1(C)[C@H](C=C(Cl)Cl)[C@@H]1C(=O)O[C@@H](C#N)c1cccc(Oc2ccccc2)c1
inactive: all assays above

N#CCc1ccccc1
not listed: [9]
inactive: all other assays above

CCCCN(N=O)C(=N)N[N+](=O)[O-]
inactive: all assays above

CNP(=O)(OC)Oc1ccc(C(C)(C)C)cc1Cl (stereo not drawn)
inactive: all assays above

ClCCCCBr
inactive: all assays above

NCCCNCCCN
inactive: all assays above

CCOP(=S)(OCC)SCSCC
inactive: all assays above

CCC(Cl)CCl (stereo not drawn)
not listed: [9]
inactive: all other assays above

Nc1ccc([N+](=O)[O-])cc1[N+](=O)[O-]
not listed: [9]
inactive: all other assays above
